Laboratory results: ChEMBL document CHEMBL3988442, “University of Dundee, Small-Polar-MMV Screening Library” (2021)
In all, about 69,000 compounds went through this assay and about 420 (0.61%) showed an effect of 50% or more. Only a selection was taken, and strong results are over-represented in it overall.

These molecules were tested against T1, Histidine--tRNA ligase (Leishmania infantum) (UniProt A4I591) (assay: Leishmania infantum Histidine tRNA synthetase (LdHisRS)). Conditions: 30 µM.
T1 sequence (whole entry): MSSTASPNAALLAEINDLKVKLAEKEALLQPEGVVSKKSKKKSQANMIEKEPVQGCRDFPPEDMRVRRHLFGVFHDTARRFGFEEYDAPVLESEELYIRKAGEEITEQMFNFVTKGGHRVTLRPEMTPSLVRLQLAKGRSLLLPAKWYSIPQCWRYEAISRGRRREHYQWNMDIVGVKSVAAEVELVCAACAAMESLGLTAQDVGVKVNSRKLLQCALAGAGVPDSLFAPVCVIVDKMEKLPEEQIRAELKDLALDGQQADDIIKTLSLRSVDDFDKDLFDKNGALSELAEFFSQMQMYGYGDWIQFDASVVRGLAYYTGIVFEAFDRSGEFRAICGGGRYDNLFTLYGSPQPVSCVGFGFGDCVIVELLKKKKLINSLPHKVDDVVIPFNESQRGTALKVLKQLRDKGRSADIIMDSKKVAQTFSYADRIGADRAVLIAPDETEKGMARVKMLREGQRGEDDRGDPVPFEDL
Format: functional
Design: scale not given: in the data most compounds retested in dose-response had high values

Row | SMILES | Percent Effect
1 | Cc1cc(N2CCC(O)CC2)nc(C)n1 | 13.7%
2 | COc1cccc(-c2n[nH]c3c2CN(C(=O)c2ccncc2)CC3)c1 | 0%
3 | CCCn1nc2c(cc1=O)CN(Cc1nnc(C3CC3)o1)CC2 | 24.5%
4 | O=C(c1ccco1)N1CC[C@@H]2O[C@@H](COCC3CCOCC3)CC[C@@H]21 | -0.84%
5 | CC(C)[C@H](NS(C)(=O)=O)C(=O)NCc1cc(-c2ccccc2)n[nH]1 | 17.1%
6 | NCC(c1ccc(Cl)cc1)N1CCc2sccc2C1 (stereo not given) | 13.7%
7 | c1ccc(Oc2cccc(OC34CCCN(CC3)C4)c2)cc1 (stereo not given) | 51%
8 | Cc1ccc(-c2nc(CC(=O)N3CCN(c4cnccn4)CC3)cs2)o1 | 28.7%
9 | NCC1Cc2cc(-c3nccc(N4CCC(O)CC4)n3)cc(Cl)c2O1 (stereo not given) | 60%
10 | CC(C)NC(=O)C1Cc2nc(-c3ccsc3)sc2N1CC1CC1 (stereo not given) | 51.4%
11 | Cc1nccn1CCCn1cncc1-c1ccc2c(c1)CC(C)N2C (stereo not given) | 65.8%
12 | Cc1cc(C)n(CC(=O)N2CCCCC2CCN(C)C)c(=O)n1 (stereo not given) | 16%
13 | Cc1cnccc1-c1cnn(CCNC(=O)c2ccncc2)c1C1CC1 | -1.42%
14 | O=C(NC[C@@]1(COc2cnccn2)C[C@@H](O)[C@@H](O)C1)C1CCCC1 | 18.9%
15 | COCc1nc2c(o1)CN(C(=O)NCc1ccccc1)C2 | 16%
16 | Cc1cc(CNc2ccc3nc(C)sc3c2)no1 | 58.6%
17 | COc1ccc(F)c(F)c1CN1CC(=O)N(c2ccccc2C)CC1C (stereo not given) | 53%
18 | CN(C)CCN1C(=O)CC[C@@H]2[C@H]1CCN2C(=O)c1ccc(C#N)cc1 | 17.1%
19 | c1ccc(-c2cc(CN3C[C@@H]4CC[C@H](C3)N(CC3CC3)C4)on2)cc1 | 26.7%
20 | Cc1ccccc1CN1C[C@@H]2CC[C@H](C1)N(CC1CCC1)C2=O | 34.4%
21 | Cc1nc(CNCc2cccc(OC34CCCN(CC3)C4)c2)n[nH]1 (stereo not given) | 24.7%
22 | O=S1(=O)C[C@@H]2[C@H](C1)N(Cc1cc(F)cc(Cl)c1)CCN2CCO | 0%
23 | CC(C)CN1CCC(NCCNc2cccnc2)CC1 | 9.76%

Row | SMILES | Percent Effect
24 | CCC[C@@H]1CN(C(=O)c2cc3ccccc3cc2O)C[C@H]1N(C)C | 77.1%
25 | CC(C)n1nc2c(cc1=O)CN(Cc1nnc(C3CC3)o1)CC2 | 24.5%
26 | CC(C)Cn1cncc1CNC(=O)c1cccc(CC2CCNCC2)c1 | 25.6%
27 | O=C(Nc1ccc(=O)n(Cc2ccccc2Cl)c1)C1CC1 | 114%
28 | C[C@]12CCCCN(C(=O)c3ccccn3)[C@H]1CCCC(=O)N2 | 7.37%
29 | CN(C)C(=O)NC[C@H]1OC[C@@H]2CCN(Cc3ccoc3)C[C@@H]21 | -1.89%
30 | O=C(c1ccco1)N1CC[C@H]2[C@H]1CCN2CC1CCOCC1 | 6.57%
31 | O=C1CC[C@@H]2[C@@H](CCN2C(=O)c2ccsc2)N1Cc1ccncc1 | 14.7%
32 | COc1cccn(CC(=O)N2CCC3(CCNCC3)C2)c1=O | 116%
33 | CS(=O)(=O)N1C[C@@H](NC(=O)c2ccno2)[C@@H]2OCCC[C@@H]21 | -4.54%
34 | CCn1nc2c(cc1=O)CN(c1ncnc3sccc13)CC2 | 102%
35 | CN1CCN(c2ccccc2NC(=O)NCCc2ccc(O)cc2)CC1 | 21.5%
36 | CN1CCC/C1=N\S(=O)(=O)c1ccc(NC(=O)c2ccc(F)cc2)cc1 | 15.6%
37 | Cc1cnc2n(c1=O)CC(C(=O)Nc1cccc3cccnc13)CS2 (stereo not given) | 67.3%
38 | Cc1ccc(C(F)(F)F)cc1NCC(=O)Nc1c(C)nn(C)c1C | 17.8%
39 | Cc1nn(C)c(=O)c2nn(-c3ccc(Cl)cc3)c(C)c12 | 5.5%
40 | CCCOCC1CCN(C(=O)Cn2cccc(OC)c2=O)C1 (stereo not given) | 97.4%
41 | CCN1C(=O)CC[C@@H]2[C@H]1CCN2S(=O)(=O)Cc1ccc(C)cc1 | 8.06%
42 | CS(=O)(=O)N1C[C@H]2N(c3ncccn3)CCC[C@@]2(C(=O)NCC2CC2)C1 | 6.36%
43 | O=S(=O)(C1CC1)N1CCO[C@H]2[C@H](OCCN3CCCC3)CC[C@@H]21 | 15.1%
44 | N#Cc1c(SCCN2CCCCCC2)sc2c(O)cc(O)nc12 | 24.7%
45 | CCn1nc2c(cc1=O)CN(Cc1nc(-c3ccccn3)no1)CC2 | 85.1%
46 | COc1ccc2c(c1)CC(NCc1cccc(CO)c1)CC2 (stereo not given) | 15.4%

Row | SMILES | Percent Effect
47 | O=C1CC(c2ccccc2)c2sc(C(=O)O)c(-c3ccccc3)c2N1 (stereo not given) | 13%
48 | CN(C)CCN1CCCC12CCN(C(=O)c1cccn1C)CC2 | 5.88%
49 | O=C(c1ccoc1)N1CC[C@@H]2O[C@H](COCc3ccccn3)CC[C@@H]21 | 7.52%
50 | CNC(=O)CN1CC[C@H]2CN(C(=O)c3cccn3C)C[C@H]2C1 | 2.78%
51 | Cc1ccc(CN2C[C@@H](OCc3csc(C)n3)[C@H]3COC[C@H]32)s1 | 21%
52 | Cn1nc2c(cc1=O)CN(Cc1nc3ccccc3c(=O)[nH]1)CC2 | 24.7%
53 | Cc1ccc(C)c(OC(C)C(=O)NCCNc2cccnc2)c1 (stereo not given) | 60.6%
54 | CC(=O)N1[C@H](Cn2cncn2)C[C@@H]2CN(C(=O)c3ccoc3)CC[C@@H]21 | 13.5%
55 | O=c1[nH]nc(CNCc2ccc(OC34CCCN(CC3)C4)cc2)[nH]1 (stereo not given) | 17.6%
56 | COCCNC(=O)[C@H]1CN(Cc2nccs2)C[C@H]2OCC[C@@H]12 | 15.2%
57 | CCN(Cc1ccc(O)c(C(=O)O)c1)CC1CCCO1 (stereo not given) | 16.4%
58 | CCCN1C[C@H]2CC[C@@H]1CN(Cc1ccc(Cn3cccn3)cc1)C2 | 17.5%
59 | COCc1nc2cc(NCc3ccncc3)ccc2o1 | 100%
60 | O=C(O)[C@]12CCCN(Cc3ccsc3)C[C@H]1CN(c1ncccn1)C2 | 10.5%
61 | CO[C@@H]1CC[C@H]2[C@H]1OCCN2C(=O)C1CCOCC1 | 23.1%
62 | CCOc1nnc(CN(C)C2CCCN(c3ccc(C)nn3)C2)s1 (stereo not given) | 27%
63 | CN(Cc1ccco1)C(=O)c1ccc(=O)n(C)c1 | 14.9%
64 | Cn1nc2c(cc1=O)CN(Cc1nnc(C3CC3)o1)CC2 | 97.9%
65 | Cc1cccc(CO[C@@H]2C[C@H]3CN(C(=O)c4cnccn4)CCN3C2)n1 | 12.3%
66 | O=C(NCc1ccco1)[C@H]1CC[C@@H]2[C@@H](CCN2Cc2cccnc2)O1 | 23.3%
67 | c1ccc(-n2cc(CNCC3CCCN3c3cccnn3)nn2)cc1 (stereo not given) | 6.14%
68 | COc1ccc(NC(C)=O)c(N2CCN(C(C)=O)CC2)n1 | 17.3%
69 | O=C(NCCNc1cncc(Br)c1)c1ccc(O)cc1 | 42.5%

Row | SMILES | Percent Effect
70 | OC[C@H]1CC[C@]2(CC1)CN(Cc1ccsc1)Cc1ccccc1O2 | 16.5%
71 | Cn1cccc(NC(=O)NCCc2cccc(O)c2)c1=O | 55%
72 | CC(=O)Cc1c(C)nn(-c2cncc(C(N)=O)c2)c1C | 16.5%
73 | Cc1nonc1CN(C)c1nc(-c2cccnc2)nc2c1CCNC2 | 67.5%
74 | COC(=O)CC(C1=Cc2ccccc2OC1)c1oc(C)cc(=O)c1O (stereo not given) | 23.1%
75 | Cc1cc(CN2CCCC2)cc(Oc2ccc3c(c2)CC(CN)O3)c1 (stereo not given) | 12.5%
76 | Cc1cc(C)n(CC(=O)N2C[C@@H]3CC[C@H](C2)N(CC2CCC2)C3)c(=O)n1 | 57.1%
77 | Cc1nccn1CCCn1cncc1-c1ccc2c(c1)CCCN2C | 30.9%
78 | CN(CCO)Cc1nnc(C2CCN(C[C@H]3[C@@H]4CNC[C@@H]43)CC2)n1C | 9.38%
79 | O=C(c1ccco1)N1C[C@@H]2[C@@H](C1)OCC(=O)N2Cc1cccnc1 | 20.4%
80 | CC(C)(O)CCc1cccc(C(=O)NCc2cnn3cccnc23)c1 | 2.22%
81 | CCC1CN(CCNC(C)=O)CCN1CCOC (stereo not given) | 4.76%
82 | COCCN1CCO[C@H]2CN(Cc3cc[nH]n3)C[C@H]21 | 23.8%
83 | Cc1ccc(C(=O)N2CCn3cnc(COCC4CC4)c3C2)cn1 | 15%
84 | O=C(NCC1CCCO1)c1nc2c(s1)CCCN2CC1CC1 (stereo not given) | 29.2%
85 | COc1cnc(N2CC(N3CCOCC3)C2)nc1-c1ccnn1C | 92.2%
86 | O=C(c1cccc(F)c1)N1CC[C@@H]2CN(c3ncccn3)CCO[C@@H]2C1 | 6%
87 | O[C@]1(c2ccccn2)CC[C@@H]2CN(Cc3cccc4ncccc34)C[C@@H]21 | 27.8%
88 | c1csc(N2[C@H](Cn3cncn3)C[C@@H]3CNCC[C@@H]32)n1 | -6.84%
89 | CCCS(=O)(=O)N1CCO[C@H]2[C@@H](Oc3cccnc3)CC[C@@H]21 | 16.4%
90 | CCC1=N[C@@]2(CC[C@@H]3CN(Cc4ccc(Cl)cc4)C[C@@H]32)C(=O)N1 | 3.01%
91 | Cc1ccc(-c2nnc(CN3CCOC(Cn4cncn4)C3)o2)cc1 (stereo not given) | 3.39%
92 | O=C1N(CC2CC2)CCC12CCN(c1ncccn1)CC2 | 24.4%

Row | SMILES | Percent Effect
93 | CCN1CCO[C@@H]2CN(C(=O)c3ccc4[nH]ccc4c3)CC[C@@H]2C1 | 26%
94 | COc1ccc(CN2CCO[C@@H]3C[C@@H](C(=O)NC(C)C)C[C@H]32)cc1 | 25%
95 | Cc1noc(C[C@@H]2COC[C@H]3CN(S(=O)(=O)C4CC4)C[C@@H]23)n1 | 12.8%
96 | Cc1ccc(N2CCc3sc(C(=O)NCCN4CCCC4)cc32)nn1 | 8.33%
97 | CCc1cc(N2CCS(=O)(=O)CC2)n2nc(C)c(C)c2n1 | 13.3%
98 | NC(=O)c1ccc(N2CCCCC2)c(NC(=O)c2cc(Br)ccc2Cl)c1 | 80.7%
99 | Cn1ccc2c(-c3cc(N)nc(N4CCOCC4)n3)ccnc21 | 19.1%
100 | Cc1cc(N2CCC(Cc3ccccc3)CC2)ncn1 | 21.4%
101 | CNC(=O)N1CCC2(CC1)CC[C@@]1(C(=O)NC)CN(S(C)(=O)=O)C[C@@H]21 | 9.72%
102 | COc1ccccc1C1(CNCc2cccc(O)c2)CCOCC1 | 109%
103 | O=C(c1cnccn1)N1C[C@@H]2CC[C@H](C1)N(C(=O)Cc1ccsc1)C2 | 12.3%
104 | CNc1cc(C)nc(-c2cc(NC3CCNCC3)nc3[nH]ccc23)n1 | 32.6%
105 | Cn1c(NCCN2CCCCCC2)c(C#N)c(=O)n(C)c1=O | 24.7%
106 | CNC(=O)[C@H]1CO[C@H]2CCN(Cc3ccc4ccccc4n3)C[C@H]2C1 | 10.5%
107 | COc1ccc(OC)c(C2CC(=O)Nc3nc(N4CCOCC4)sc32)c1 (stereo not given) | 102%
108 | O=C([C@@H]1C[C@@H]2CCN(Cc3ccco3)C[C@H]2O1)N1CCCO1 | 15%
109 | CN1CCN(C(=O)[C@@H]2CC[C@@H]3[C@@H](CCN3c3ncccn3)O2)CC1 | 14%
110 | O=C([C@@H]1COC[C@H]2CN(C3CCOCC3)C[C@H]21)N1CCOCC1 | 30.6%
111 | CN(C)C(=O)CO[C@H]1CN(Cc2cccc(C#N)c2)[C@@H]2COC[C@H]12 | -11.4%
112 | COCCNc1cc(-c2ccccc2CCN)c2cc[nH]c2n1 | 4.84%
113 | Cc1nn(C)c(C)c1CCn1cncc1-c1ccc2c(c1)CC(C)N2C (stereo not given) | 53.7%
114 | O=C([C@@H]1CC[C@@H]2[C@@H](CCN2Cc2cccs2)O1)N1CCCCO1 | 17.1%
115 | CN(C)C[C@H]1OC[C@@H]2CN(C(=O)NCc3cccc(F)c3)CC[C@@H]21 | 0%
